Rows were chosen to be rich in hits. Some 2.6% of all compounds tested hit in one or more screens of this group.
Mcl-1 Bim block – inhibitors of Bim-Mcl-1 interaction, human. 190,000 tested, 0.1% active. Q07820. inhibition, % at 10 µM. AID 1009. Bead-based flow cytometry, Bim peptide-Mcl-1 binding; in the data active = inhibition above about 40%;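 also: 0% = no compound tracer wells and 100% = peptide blocker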
Target sequence (Q07820 whole entry, looked up): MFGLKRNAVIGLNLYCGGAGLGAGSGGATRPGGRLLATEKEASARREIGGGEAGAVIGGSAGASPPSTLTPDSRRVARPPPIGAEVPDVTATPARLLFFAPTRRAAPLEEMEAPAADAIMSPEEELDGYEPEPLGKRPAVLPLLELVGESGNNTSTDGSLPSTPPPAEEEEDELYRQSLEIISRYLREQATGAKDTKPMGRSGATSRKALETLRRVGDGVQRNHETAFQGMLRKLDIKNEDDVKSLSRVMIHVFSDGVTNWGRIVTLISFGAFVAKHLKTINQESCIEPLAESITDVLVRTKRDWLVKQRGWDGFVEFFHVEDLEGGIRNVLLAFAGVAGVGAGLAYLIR
14-3-3 Bad inh – disrupts binding of bovine 14-3-3 zeta to phospho-Bad peptide | P63103 | TR-FRET 14-3-3zeta/Dy647-pBad peptide displacement, 1 h | inhibition, % at 21.7 µM | 220,000 tested, 0.71% active | AID 781;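 active = inhibition above about 70%, limit read from the data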;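 also: 0% = full 14-3-3 plus peptide FRET controls and 100% = background without 14-3-3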
eIF4E 4G PPI – inhibitors of eIF4E and eIF4G interaction in translation initiation | P63073+Q04637 | TR-FRET eIF4E-eIF4GI(517-606) binding, 2 h | inhibition, % at 21.7 µM | 220,000 tested, 0.37% active | AID 782;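 active = inhibition above about 30%, limit read from the data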;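 also: 0% = full FRET control wells and 100% = background wells lacking eIF4GI fragment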
Mcl1 Noxa PPI – Mcl-1/Noxa interaction inhibition. 220,000 tested, 1.5% active. TR-FRET Mcl-1/Noxa peptide binding, 2 h. inhibition, % at 21.7 µM. Q07820;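 active = compounds that cut the protein-peptide binding signal by more than 50% relative to plate controls in a single-dose test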;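 also: His-tagged Mcl-1 with rhodamine Noxa BH3 peptide and terbium anti-His antibody; 0% = Mcl-1 plus Noxa peptide wells and 100% = peptide-only wells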
Mcl1-Bid inh – disrupts binding of human Mcl-1 to Bid peptide | 220,000 tested, 0.97% active | inhibition, % at 21.7 µM | AID 1021 | TR-FRET Mcl-1/Bid-Dy647 peptide binding, 1536-well;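 active = compounds that cut the binding signal by more than half at the single screening dose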;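 also: His-tagged Mcl-1 with europium anti-His antibody binding Bid BH3 peptide; 0% = Mcl-1 plus peptide wells and 100% = peptide-only wells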
MCL1 BIM primary – inhibitors of human MCL1 binding to BIM-BH3 peptide. Q07820. GST-MCL1 / FITC-Bim-BH3 fluorescence polarization. inhibition, % at 10.9 µM. 320,000 tested, 0.68% active;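 active = inhibition above the mean inhibition of all tested compounds plus 3 SD, set per campaign, cut at about 40% in these data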;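 also: 0% = DMSO wells and 100% = unlabeled Bim-BH3 peptide control; higher means more loss of mP so more displacement of Bim peptide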
* = called active by the depositor; nt = no result given.

SMILES | Mcl-1 Bim block | 14-3-3 Bad inh | eIF4E 4G PPI | Mcl1 Noxa PPI | Mcl1-Bid inh | MCL1 BIM primary
CN(C)CCNc1nc2sc3c(c2c(=O)n1-c1ccccc1)CCCCC3 | nt | -7 | 79* | -5 | -45 | 5
COC(=O)c1ccc(/C=N/NC(=O)c2ccccc2Cl)cc1 | -1 | 8 | 16 | 16 | 0 | 9
CN(C)NC(=S)NC1CC2CCC1C2 (configuration not stated) | nt | -2 | 90* | 1 | -49 | 7
O=C(CCCSc1nnnn1-c1ccccc1)c1ccc(F)cc1 | -5 | 2 | 11 | -1 | -17 | nt
O=C(NC(=S)Nc1ccc(S(=O)(=O)N2CCCCC2)cc1)c1cccs1 | 0 | -1 | 2 | 1 | 96* | 16
COc1ccc(C(=O)N2CCC(C(=O)N3CCN(c4ccc(OC)cc4)CC3)CC2)cc1 | nt | nt | nt | nt | nt | 0
Cc1n[nH]c(=S)n(NC(=O)/C=C/C(=O)Nn2c(=S)[nH]nc(C)c2=O)c1=O | -3 | 85* | 5 | 87* | -43 | nt
CN1CCN(CCOc2cccc(Cl)c2)CC1 | -1 | 73* | 5 | 9 | -13 | 1
COC(=O)c1ccccc1NC(=O)Cn1nc2n(C)c3ccccc3n2c(=O)c1=O | -6 | 93* | 3 | 14 | 15 | 1
Cc1ccc(CNC(=O)c2c(-c3ccccc3Cl)noc2C)cc1 | nt | nt | nt | nt | nt | -1
O=C(CSc1nc2ccccc2c(=O)n1CCCN1CCOCC1)NC12CC3CC(CC(C3)C1)C2 | 0 | -14 | -1 | 13 | -18 | 1
CCOC(=O)CCc1c(C)n[nH]c1C | -4 | -10 | 5 | 8 | -4 | -1
COc1ccc(Nc2nc3[nH]c(=O)cc(O)c3s2)cc1 | 0 | -11 | 4 | 36 | -67 | 1
CCOc1ccc(NC(=O)c2cc3c(C)nc4ccccc4c3o2)cc1 | 1 | 36 | 3 | 42 | 52* | 5
COc1ccc(-c2ccc(/C=C3\C(=O)N(c4ccccc4)N=C3c3ccccc3)o2)c([N+](=O)[O-])c1 | 5 | -6 | 16 | -8 | -8 | 3
CCCCn1c(N)c(N(CC(C)C)C(=O)C2CCCO2)c(=O)[nH]c1=O (configuration not stated) | nt | nt | nt | nt | nt | -8
CCn1c(-c2ccccc2)csc1=Nc1ccc(O)cc1 | 1 | -5 | 6 | 64* | -35 | 9
COC(=O)C1=C(C)N(Cc2ccco2)C(=O)/C1=C\c1ccc(N(C)C)cc1 | 0 | -1 | 9 | 54* | -66 | -7
C=CCc1c(C)nc(SCCC)[nH]c1=O | -3 | -10 | -2 | 98* | 3 | -4
CCc1nc(N2CCN(C(=O)c3ccco3)CC2)c2oc3ccccc3c2n1 | 0 | 77* | 2 | 16 | 47 | -3
CN(C)c1ccc(C(CNC(=O)c2ccco2)N2CCCC2)cc1 (configuration not stated) | nt | nt | nt | nt | nt | 3
Cc1ccc(NC(=O)c2ccc3c(c2)OCCO3)cc1 | -1 | -1 | -3 | 9 | -12 | 1
CC(/C=C1\SC(=S)N(NS(=O)(=O)c2ccccc2)C1=O)=C\c1ccccc1 | nt | 25 | -4 | 79* | -10 | 15
COc1ccc(/C=N/NC(=O)c2ccc(N3CCCC3=O)cc2)cc1 | nt | nt | nt | nt | nt | -3
CN1CCN(CCCNC(=O)c2ccc(/C=C3\Sc4ccccc4N(Cc4ccccc4F)C3=O)cc2)CC1 | 0 | 86* | 31* | 22 | -26 | nt
CCOC(=O)c1c(C)[nH]c(C(=O)CN2CCN(CC)CC2)c1C | nt | 31 | 54* | 26 | 15 | -2
COc1ccc(OC)c(C2=NS(=O)(=O)N(C)C(C(=O)NCc3ccco3)=C2)c1 | nt | nt | nt | nt | nt | -8

High-throughput results: PubChem BioAssay, several laboratories
